Drawing on PubChem BioAssay AID430 (Sanford-Burnham Center for Chemical Genomics, 2006), this text covers cytotoxicity for 60 compounds.

SMILES strings stand for the structures. Out of some 63,000 compounds screened, about 1,100 (1.7%) were called active. What follows is part of a selection rich in actives, with near analogues and random picks from the rest. Measured potencies and affinities stand elsewhere. A number with no mark means an inactive call. Rule as the data show it: active = cytotoxicity above about 50%; inactive = the rest.

This assay is described as follows: HPDE-C7 pancreatic duct cell viability loss – fluorescence, HTS (AID 430).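 Also: cells exposed to compound for 48 hours before viability readout; 0% = vehicle and 100% = reference cytotoxic drug.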 As to conditions: HPDE-C7 pancreatic duct cells viability, at 10 µM, active compounds read high.
Take `O=C(CC(O)(c1ccccc1)C(F)(F)C(F)F)c1cccs1` (stereo not given): the cytotoxicity is 2.3%.
The same measure for `COc1cc2oc(=O)c(Br)c(C)c2c(OC)c1OC`: -8.6%; for `CC1CN(c2nc3ccccc3nc2C(C#N)C(=O)NC2CCCCC2)CC(C)O1` (stereo not given): -15.5%.
Regarding `CC(C)c1nnc(NC(=O)c2c(O)c3cccc4c3n(c2=O)CCC4)s1`, the cytotoxicity was 46.3%.
Consider `O=C1NC(c2cccs2)Nc2ccccc21` (stereo not given), for which the cytotoxicity was 5%.
For `COc1ccc(NC(=O)C2CC(c3ccc(OC)c(OC)c3)=NO2)cc1OC` (stereo not given), the cytotoxicity was -6.6%.
With `COc1ccc(-c2nnc(-c3ccc(N)cc3)o2)cc1`, the cytotoxicity is 2.5%.
For `COc1ccc(-c2cnc(N)nc2-c2ccc(OC)cc2O)cc1`, the cytotoxicity was -4%.
Consider `c1ccc(-c2nnc(N3CCN(c4ccccn4)CC3)c3ccccc23)cc1`, for which the cytotoxicity is 5.2%.
The same measure for `COc1ccc(NC(=O)C2CCCN2S(=O)(=O)c2cccc3cccnc23)c(OC)c1` (stereo not given): 5.8%; for `O=C(COc1cccc(NC(=O)c2ccco2)c1)c1ccc(F)cc1`: -13.8%.
As for `Cc1ccc(-c2noc(-c3cccs3)n2)cc1`, the cytotoxicity was 0.6%.
Regarding `COc1ccc(CCN(Cc2nc3ccccc3c(=O)[nH]2)C(=O)c2ccco2)cc1OC`, the cytotoxicity was -3%.
For the compound `O=C(NCc1ccco1)C1CCCCN1S(=O)(=O)c1ccc(F)cc1` (stereo not given), the cytotoxicity was -4.3%.
Next, `O=C(NCc1cccnc1)c1cc(-c2ccco2)on1`: 1.9%.
Turning to `Cc1ccc(CC2(O)CC(C)N(C)CC2C)c(C)c1` (stereo not given), the cytotoxicity is 0.1%.
With `CN1CCN(C2=Nc3ccccc3Oc3ccc(Cl)cc32)CC1`, the cytotoxicity is 10.6%.
Regarding `COc1ccc(Nc2nc(-c3sc(N)nc3C)cs2)cc1`, the cytotoxicity was 46.6%.
On to `CCN1CCN(c2ncc(C(=O)N3CCCc4ccccc43)c3ccccc23)CC1`, for which the cytotoxicity is -18.1%.
The same measure for `O=C(CN1C(=O)c2ccccc2S1(=O)=O)Nc1ccc(S(=O)(=O)N2CCCCC2)cc1`: -22%.
Take `COc1cc2[nH]c(=O)n(CCC(=O)N3CCN(c4cc(Cl)ccc4C)CC3)c(=O)c2cc1OC`: the cytotoxicity is 63.8% (active).
For `Cc1ccc(-c2cc(C(F)F)nc(NCc3cccnc3)n2)cc1`, the cytotoxicity is 28.4%.
As for `COc1ccccc1NC(=O)c1cc2n(n1)C(C(F)(F)F)CC(c1ccc3c(c1)OCO3)N2` (stereo not given), the cytotoxicity was 38.9%.
For the compound `Cc1ccc(Oc2ccc(NC(=O)c3ccco3)cc2)cc1`, the cytotoxicity was 78.8% (active).
In the case of `COc1ccccc1CN1C(=O)CCC1(C)C(=O)NC1CCCCCC1` (stereo not given), the cytotoxicity was -12.9%.
For the compound `COc1ccc(C(=O)O)cc1F`, the cytotoxicity was -2.5%.
For `CCCCSCCCNC(=O)CS(=O)Cc1nc(-c2cccc(C)c2)oc1C` (stereo not given), the cytotoxicity was -17.4%.
For the compound `Cc1ccc(OC(=O)CCC(=O)N2CCc3ccccc32)cc1`, the cytotoxicity was 4%.
For `CCc1nc2ccccc2n1CC(=O)N(C(C)CC)C1CCS(=O)(=O)C1` (stereo not given), the cytotoxicity was -20.3%.
The same measure for `Oc1ccc(Br)cc1-c1cc(-c2ccccc2F)[nH]n1`: 12.4%.
Regarding `Nc1ccc(-c2nc3ccc(-c4nc5ccccc5o4)cc3[nH]2)cc1`, the cytotoxicity was 76.2% (active).
In the case of `COc1ccc2c(c1)C(=O)CC(c1ccccc1F)O2` (stereo not given), the cytotoxicity was -4.1%.
`COc1ccc(C(=O)n2cnc(N)n2)cc1`: the cytotoxicity is 2.7%.
`CCC(C)(C)n1nnnc1C(C(C)C)N1CCC(C(N)=O)CC1` (stereo not given): the cytotoxicity was 5.6%.
As to `CCOC(=O)c1ccccc1NC(=O)CN1CCC(n2nnc3cc(F)ccc32)CC1`, the cytotoxicity is 13.5%.
Take `CC(=O)/C=C(/C)NC(Cc1c[nH]c2ccccc12)C(=O)O` (stereo not given): the cytotoxicity is 2.1%.
Regarding `CCOC(=O)C1CCN(Cc2c(O)ccc3ccccc23)CC1`, the cytotoxicity was -5.8%.
The same measure for `CCNC(=O)CCC(=O)Nc1cc(Cl)ccc1C`: -6.9%; for `COc1ccc2c(C)nc(Nc3nc(C)cc(=O)[nH]3)nc2c1`: 80.7% (active).
`CCCCS(=O)CC(COCc1ccccc1)OC(=O)CSc1nc(C)cc(C)n1` (stereo not given): the cytotoxicity is 8.8%.
For `O=C(COc1cccc2cccnc12)Nc1nccs1`, the cytotoxicity was 8.2%.
In the case of `Cc1ccc(Nc2nc(N)nc(CN3CCN(c4ccccc4)CC3)n2)cc1Cl`, the cytotoxicity was 72.1% (active).
For the compound `CCCCN(CC)S(=O)(=O)c1ccc(C(=O)Nc2nnc(CSC)o2)cc1`, the cytotoxicity is 23.6%.
With `C=C(C)COc1ccc(-c2ncncc2Oc2ccc(OC)cc2)c(O)c1`, the cytotoxicity is 1.9%.
Consider `COc1cc(S(=O)(=O)N2CCCC3(CCCCC3)C2)ccc1-n1cnnn1`, for which the cytotoxicity is 78.1% (active).
As for `Cc1cccc(CS(=O)(=O)Cc2ccc(C(=O)NCc3cccnc3)o2)c1`, the cytotoxicity was -7.1%.
With `Cc1ccc2c(CC(=O)NCc3ccco3)coc2c1C`, the cytotoxicity is 64.7% (active).
As to `CCN(CC)C(c1ccc(C)cc1)c1nnnn1C1CCCCC1` (stereo not given), the cytotoxicity is -25.4%.
For the compound `O=C(c1ccc(F)cc1)C1CCN(CCn2c(=O)[nH]c3ccccc3c2=O)CC1`, the cytotoxicity is 5.4%.
On to `COCCNC(=O)c1c(N)n(/N=C/c2cccs2)c2nc3ccccc3nc12`, for which the cytotoxicity is 42.8%.
Next, `Cn1cccc1C(=O)OCc1cc(Cl)cc2c1OCOC2`: 1.1%.
As for `COC(=O)c1c(-c2ccc(F)cc2)noc1N`, the cytotoxicity is -23.1%.
Turning to `O=C(O)c1ccc2c3c(ncnc13)-c1ccccc1C2=O`, the cytotoxicity is 75.6% (active).
`O=C(O)/C=C/c1ccc(O)c(O)c1`: the cytotoxicity was -18.3%.
Consider `COC(=O)CSc1nc2ccc(NC(C)=O)cc2s1`, for which the cytotoxicity was -5.9%.
With `CC(=O)c1sc(NC(=O)c2ccc(Cn3cc(Br)cn3)o2)nc1C`, the cytotoxicity is 3.3%.
The same measure for `CCN=C1SC(CC(=O)Nc2ccc(C(F)(F)F)cc2)C(=O)N1CC` (stereo not given): -10.9%.
Regarding `CCC(=O)Nc1cc(-c2nn(C)c(=O)c3ccccc23)ccc1N1CCCCC1`, the cytotoxicity was 5.4%.
Next, `COC(=O)CCC(=O)Nc1sc2c(c1C#N)CCCC2`: -8%; `CCOc1ccccc1CN(Cc1ccco1)S(=O)(=O)c1ccc(-n2cnnn2)c(OC)c1`: 56.5% (active).
